PubChem BioAssay (NCI)
Compounds without any hit were thinned out: in the full panel of roughly 79,000, 15% have a hit. Unmarked numbers belong to inactive results. The source made the active and inactive calls. Cut-off read from the data, not from the text of the source: active = growth inhibition above about 70%; inactive = the rest.

What was measured:
[1] = NCI Yeast Anticancer Drug Screen. Data for the wt1 strain (AID 149);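 note: 0% = growth of vehicle-treated wt1 cultures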; conditions: S. cerevisiae wt1 strain (SPY 50644) growth inhibition, active compounds read high
Outline: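 Using yeast strain wt1, compound-induced growth inhibition was determined against vehicle-treated cultures.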

[2] = NCI Yeast Anticancer Drug Screen. Data for the rad50EPP+ strain (AID 151);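 note: 0% = growth of vehicle-treated control cultures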; conditions: S. cerevisiae rad50 mutant strain, active compounds read high
Outline: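 Compounds were applied to the rad50EPP+ yeast strain, which bears a defined DNA repair alteration, and growth inhibition was determined relative to vehicle-treated cultures.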

[3] = NCI Yeast Anticancer Drug Screen. Data for the mgt1 strain (AID 153); conditions: S. cerevisiae mgt1 mutant growth inhibition, active compounds read high
Outline: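 Strain: mgt1 yeast, one of a set carrying defined DNA damage repair or cell cycle control alterations. Compound-treated growth compared with vehicle.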

[4] = NCI Yeast Anticancer Drug Screen. Data for the rad50 strain (AID 155);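 note: 0% = growth of vehicle-only cultures of the same strain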; conditions: S. cerevisiae rad50 strain growth inhibition, active compounds read high
Outline: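 Relative growth inhibition (compound vs vehicle) was measured in yeast with a defined repair-gene alteration.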

[5] = NCI Yeast Anticancer Drug Screen. Data for the mec2-1 strain (AID 157); conditions: S. cerevisiae mec2-1 strain, active compounds read high
Outline: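 Strain: mec2-1 (DNA repair/cell cycle alteration). Compound exposure, then growth measured; inhibition expressed relative to vehicle.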

[6] = NCI Yeast Anticancer Drug Screen. Data for the rad14 strain (AID 159);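 note: 0% = growth of vehicle-treated control cultures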; conditions: S. cerevisiae rad14 strain growth inhibition, active compounds read high
Outline: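 Screen for anticancer potential: a yeast strain altered in DNA damage repair is grown with compound, and reduced growth is quantified against vehicle controls.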

[7] = NCI Yeast Anticancer Drug Screen. Data for the sgs1 mgt1 strain (AID 161);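 note: 0% = growth of cultures given vehicle only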; conditions: S. cerevisiae sgs1 mgt1 strain, active compounds read high
Outline: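 Inhibition of yeast growth, normalised to vehicle-treated controls, is reported for a strain bearing genetic alterations in DNA damage repair.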

[8] = NCI Yeast Anticancer Drug Screen. Data for the CLN2oe strain (AID 163);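 note: 0% = growth of vehicle-only control cultures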; conditions: S. cerevisiae CLN2oe strain, active compounds read high
Outline: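 Growth of a genetically modified yeast strain is measured after compound exposure and compared with cultures given vehicle alone.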

[9] = NCI Yeast Anticancer Drug Screen. Data for the cln2 rad14 strain (AID 165);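 note: 0% = growth equal to vehicle treated cultures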; conditions: S. cerevisiae cln2 rad14 strain, active compounds read high
Outline: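 Compounds are applied to the cln2 rad14 yeast strain, and growth is then compared with that of vehicle-treated cultures to give inhibition.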

[10] = NCI Yeast Anticancer Drug Screen. Data for the bub3 strain (AID 167); conditions: S. cerevisiae bub3 mutant strain, active compounds read high
Outline: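 Screening used yeast with an engineered genetic alteration affecting cell cycle control. Compound-exposed cultures were compared with vehicle cultures, and reduced growth was taken as inhibition.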

[11] = NCI Yeast Anticancer Drug Screen. Data for the wt2 strain (AID 169);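 note: 0% = growth of vehicle-treated yeast cultures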; conditions: S. cerevisiae wt2 strain growth inhibition, active compounds read high
Outline: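 This strain belongs to a panel of yeast strains with defined genetic alterations in DNA damage repair or cell cycle control. Compounds are applied, and growth inhibition is measured against vehicle-treated cultures.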

[12] = NCI Yeast Anticancer Drug Screen. Data for the mlh1 strain (AID 171);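 note: 0% = growth of vehicle-treated control cultures of the same strain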; conditions: S. cerevisiae mlh1 strain growth inhibition, active compounds read high
Outline: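 Growth of the mutant yeast strain after compound exposure, expressed as inhibition relative to vehicle-only controls.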

[13] = NCI Yeast Anticancer Drug Screen. Data for the sgs1 strain (AID 173);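 note: 0% = growth of vehicle-only control cultures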; conditions: S. cerevisiae sgs1 mutant, active compounds read high
Outline: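 Growth of a yeast strain bearing a defined genetic alteration is measured after compound treatment. Inhibition is expressed relative to vehicle-only controls.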

[14] = NCI Yeast Anticancer Drug Screen. Data for the mlh1 rad18 strain (AID 175); conditions: S. cerevisiae mlh1 rad18 strain growth inhibition, active compounds read high
Outline: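 Read-out is yeast growth inhibition, calculated against vehicle-only controls. The compound was applied to a strain engineered with DNA damage repair alterations.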

[15] = NCI Yeast Anticancer Drug Screen. Data for the rad18 strain (AID 177); conditions: S. cerevisiae rad18 mutant growth inhibition, active compounds read high
Outline: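 Growth of the mutant yeast strain after compound exposure, normalised to vehicle-only cultures.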

[16] = at 5.0 µM (retest, dose inferred, filed as 0.5)
[17] = at 50.0 µM (retest, dose inferred, filed as 5.0)

`CC(=O)NC(c1nc2cc(C)c(C)cc2[nH]1)c1nc2cc(C)c(C)cc2[nH]1` gave a growth inhibition ([1]; at 1.2 µM) of -20%, a growth inhibition ([1]; at 3.7 µM) of -28% and a growth inhibition ([1]; at 11.0 µM) of -14%. The growth inhibition ([1]; at 33.0 µM) was 16%, the growth inhibition ([1]; at 100.0 µM) was 62% and the growth inhibition ([2]; at 1.2 µM) was -1%. For the same molecule, the growth inhibition ([2]; at 3.7 µM) was 7%, the growth inhibition ([2]; at 11.0 µM) was 1% and the growth inhibition ([2]; at 33.0 µM) was 19%. For the same molecule, the growth inhibition ([2]; at 100.0 µM) was 47%, the growth inhibition ([3]; at 1.2 µM) was 11% and the growth inhibition ([3]; at 3.7 µM) was 19%. For the same molecule, the growth inhibition ([3]; at 11.0 µM) was 31%, the growth inhibition ([3]; at 33.0 µM) was 59% and the growth inhibition ([3]; at 100.0 µM) was 80% (active). It also gave a growth inhibition ([4]; at 1.2 µM) of 13%, a growth inhibition ([4]; at 3.7 µM) of 4% and a growth inhibition [4, 16] of 29%. For the same molecule, the growth inhibition ([4]; at 11.0 µM) was 15%, the growth inhibition ([4]; at 33.0 µM) was 39% and the growth inhibition [4, 17] was 94% (active). For the same molecule, the growth inhibition ([4]; at 50.0 µM) was 61.3%, the growth inhibition ([4]; at 100.0 µM) was 67% and the growth inhibition ([5]; at 1.2 µM) was 11%. For the same molecule, the growth inhibition ([5]; at 3.7 µM) was 15%, the growth inhibition [5, 16] was 36% and the growth inhibition ([5]; at 11.0 µM) was 22%. For the same molecule, the growth inhibition ([5]; at 33.0 µM) was 42%, the growth inhibition [5, 17] was 94% (active) and the growth inhibition ([5]; at 50.0 µM) was 37.2%. The growth inhibition ([5]; at 100.0 µM) was 78% (active), the growth inhibition ([6]; at 1.2 µM) was -22% and the growth inhibition ([6]; at 3.7 µM) was -21%. It also gave a growth inhibition ([6]; at 11.0 µM) of -9%, a growth inhibition ([6]; at 33.0 µM) of 21% and a growth inhibition ([6]; at 100.0 µM) of 66%. The growth inhibition [7, 16] was -16%, the growth inhibition [7, 17] was 78% (active) and the growth inhibition ([7]; at 50.0 µM) was 57.5%. It also gave a growth inhibition ([8]; at 1.2 µM) of -11%, a growth inhibition ([8]; at 3.7 µM) of 2% and a growth inhibition ([8]; at 11.0 µM) of -18%. For the same molecule, the growth inhibition ([8]; at 33.0 µM) was 12%, the growth inhibition ([8]; at 100.0 µM) was 62% and the growth inhibition [9, 16] was 51%. The growth inhibition [9, 17] was 92% (active), the growth inhibition ([9]; at 50.0 µM) was 42.8% and the growth inhibition ([10]; at 1.2 µM) was -2%. It also gave a growth inhibition ([10]; at 3.7 µM) of 15%, a growth inhibition [10, 16] of 16% and a growth inhibition ([10]; at 11.0 µM) of 22%. The growth inhibition ([10]; at 33.0 µM) was 56%, the growth inhibition [10, 17] was 82% (active) and the growth inhibition ([10]; at 50.0 µM) was 63.1%. The growth inhibition ([10]; at 100.0 µM) was 82% (active), the growth inhibition ([11]; at 1.2 µM) was -27% and the growth inhibition ([11]; at 3.7 µM) was -25%. For the same molecule, the growth inhibition ([11]; at 11.0 µM) was -20%, the growth inhibition ([11]; at 33.0 µM) was 20% and the growth inhibition ([11]; at 100.0 µM) was 60%. The growth inhibition ([12]; at 1.2 µM) was -45%, the growth inhibition ([12]; at 3.7 µM) was -33% and the growth inhibition ([12]; at 11.0 µM) was -17%. It also gave a growth inhibition ([12]; at 33.0 µM) of 19%, a growth inhibition ([12]; at 100.0 µM) of 64% and a growth inhibition ([13]; at 1.2 µM) of -4%. For the same molecule, the growth inhibition ([13]; at 3.7 µM) was -2%, the growth inhibition ([13]; at 11.0 µM) was -1% and the growth inhibition ([13]; at 33.0 µM) was 36%. The growth inhibition ([13]; at 100.0 µM) was 73% (active), the growth inhibition [14, 16] was 35% and the growth inhibition [14, 17] was 95% (active). For the same molecule, the growth inhibition ([14]; at 50.0 µM) was 37.6%, the growth inhibition ([15]; at 1.2 µM) was -4% and the growth inhibition ([15]; at 3.7 µM) was 1%. The growth inhibition ([15]; at 11.0 µM) was 6%, the growth inhibition ([15]; at 33.0 µM) was 22% and the growth inhibition ([15]; at 100.0 µM) was 55%.
